Most compounds without a hit are left out; they make up all but 2.4% or so of the library.
Pol eta inh-1: inhibitors of human DNA polymerase eta. AID 588591. 390,000 tested, 1.2% active. Potency, µM (titrated, usually from 114 µM), without a hit: at the highest dose activity change, negative = inhibition, actives largely listed as inhibitors. recombinant Pol eta, fluorescent DNA replication assay; also: potency is read from the fitted curve at half-maximal effect; % is scaled to controls: 0 for no effect and ±100 for the full control effect
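Pol eta (10 nM) was preincubated with compounds for 15 min at room temperature, after which fluorescent replication substrate (50 nM final) was added to start the reaction. Fluorescence was read kinetically at 0 and 10 min.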
POLB inh: DNA polymerase beta (human) inhibition; 340,000 tested, 1.3% active; Pol beta primer extension/strand displacement, fluorescence kinetic; Potency, µM (highest dose often 114 µM), inactives show at the top dose activity change, negative = inhibition, usual class: inhibitors; also: potency is read from the fitted curve at half-maximal effect; % is scaled to controls: 0 for no effect and ±100 for the full control effect
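Kinetic readout of DNA synthesis with strand displacement by Pol beta. Compound and 10 nM enzyme sit 15 min at room temperature; 50 nM substrate starts the reaction, read immediately and at 10 min.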
POLI inh: blocks human DNA polymerase iota activity; Pol iota fluorescent replication assay, 10 min; 390,000 tested, 1% active; Q9UNA4; Potency, µM (series often up to 115 µM), inactives show top-dose activity, negative = inhibition, actives largely listed as inhibitors; also: potency is read from the fitted curve at half-maximal effect
Target sequence (Q9UNA4 whole entry, looked up): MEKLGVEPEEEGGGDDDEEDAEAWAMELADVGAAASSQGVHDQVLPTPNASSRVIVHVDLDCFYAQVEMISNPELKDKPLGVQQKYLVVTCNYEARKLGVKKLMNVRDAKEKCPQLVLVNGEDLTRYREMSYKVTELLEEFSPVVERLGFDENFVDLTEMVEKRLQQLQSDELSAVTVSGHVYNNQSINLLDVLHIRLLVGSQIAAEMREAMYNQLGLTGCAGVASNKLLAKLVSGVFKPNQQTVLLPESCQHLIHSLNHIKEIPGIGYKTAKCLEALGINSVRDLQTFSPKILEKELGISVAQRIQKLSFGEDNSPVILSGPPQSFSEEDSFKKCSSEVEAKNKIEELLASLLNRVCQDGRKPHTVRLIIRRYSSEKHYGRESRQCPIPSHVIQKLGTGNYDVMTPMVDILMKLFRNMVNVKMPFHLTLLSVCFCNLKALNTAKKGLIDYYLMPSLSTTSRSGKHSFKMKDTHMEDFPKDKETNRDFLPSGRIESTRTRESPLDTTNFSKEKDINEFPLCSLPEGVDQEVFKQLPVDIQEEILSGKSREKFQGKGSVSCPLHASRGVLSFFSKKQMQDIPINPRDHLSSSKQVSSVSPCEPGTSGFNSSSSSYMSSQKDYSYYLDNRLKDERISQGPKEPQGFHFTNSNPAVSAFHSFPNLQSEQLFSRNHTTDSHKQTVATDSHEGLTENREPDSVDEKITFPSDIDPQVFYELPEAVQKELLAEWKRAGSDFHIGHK
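Fluorescent replication assay read twice, at 0 min and 10 min after adding 50 nM (final) substrate. Enzyme (10 nM) and compounds were first incubated 15 min at room temperature; enzyme-free buffer wells were negative controls.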
Pol kappa inh-1: inhibitors of human DNA polymerase kappa; purified Pol kappa, fluorescent DNA synthesis assay, 10 min; Potency, µM (titrated, usually from 107 µM), for the others: top-dose activity, negative = inhibition, hits mostly inhibitors; 400,000 tested, 0.53% active; Q9UBT6; AID 588579; also: potency is read from the fitted curve at half-maximal effect; % is scaled to controls: 0 for no effect and ±100 for the full control effect
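Kinetic fluorescence screen: compound preincubated 15 min RT with 10 nM enzyme; 50 nM substrate (final) initiates; reads at 0/10 min.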
WRN inhibitor: blocks human WRN helicase; Potency, µM (top dose mostly 114 µM), without a hit: top-dose activity change, negative = inhibition, usual class: inhibitors; WRN helicase unwinding, fluorescent forked duplex, kinetic; AID 651768; 360,000 tested, 0.46% active; Q14191; also: potency is read from the fitted curve at half-maximal effect; % is scaled to controls: 0 for no effect and ±100 for the full control effect; nearly all actives have a fitted effect of over 55% in size
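Kinetic fluorescence helicase assay: unwinding of a quenched forked DNA duplex (100 nM final) with 2 mM ATP final raises red fluorescence (525/598 nm). Compounds sat 15 min at room temperature with 20 nM WRN beforehand.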
FEN1 inh: human FEN1 inhibition; P39748; Recombinant FEN1 flap cleavage, fluorescence, 15 min; Potency, µM (doses to about 114 µM), without a hit: at the highest dose activity change, negative = inhibition, actives largely listed as inhibitors; 390,000 tested, 0.35% active; AID 588795; also: potency is read from the fitted curve at half-maximal effect; % is scaled to controls: 0 for no effect and ±100 for the full control effect; nearly all actives have a fitted effect of over 65% in size
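Quantitative HTS format: each compound was titrated, incubated with 10 nM nuclease for 15 min at room temperature, then challenged with flap substrate at 50 nM final. Signal change over 15 min gave concentration–effect curves.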
PGK validate: blocks T. brucei phosphoglycerate kinase. shares compounds with Pol kappa inh-1. TbPGK coupled GAPDH assay, Kinase-Glo luminescence. Potency, µM (highest dose often 57.5 µM), for inactives: top-dose activity change, negative = inhibition, most hits filed as inhibitors. 500 tested, 79% active. AID 686980; also: potency is read from the fitted curve at half-maximal effect; % is scaled to controls: 0 for no effect and ±100 for the full control effect; nearly all actives have a fitted effect of over 65% in size
Pol iota confirm: Human Pol iota inhibitor confirmatory assay | shares compounds with Pol kappa inh-1 | Pol iota primer extension, TAMRA/BHQ fluorescence | Potency, µM, actives largely listed as inhibitors | 1,500 tested, 77% active | AID 720496; also: potency is read from the fitted curve at half-maximal effect
GALK confirm: galactokinase (human) inhibition, confirmation; shares compounds with Pol eta inh-1; purified GALK, Kinase-Glo ATP depletion luminescence; AID 2015; Potency, µM (titrated, usually from 115 µM), for the others: at the top dose activity, negative = inhibition, most hits filed as inhibitors; 150 tested, 70% active
GALK redox cs: redox cycling activity in phenol red-HRP assay; shares compounds with Pol eta inh-1; AID 2035; Phenol red-HRP H2O2 redox cycling, absorbance 600 nm; 150 tested, 40% active; Potency, µM (series often up to 115 µM), without a hit: top-dose activity change, negative = H2O2 signal, usual class: inhibitors
HEK293 viability: HEK-293 cytotoxicity, GALK inhibitor secondary; shares compounds with Pol eta inh-1; HEK-293 viability, ATP luminescence (CellTiter-Glo), 24/48 h; Potency, µM (series often up to 46.1 µM), inactives show top-dose activity change, negative = cytotoxicity, hits mostly inhibitors; 170 tested, 10% active; AID 2547; also: potency is read from the fitted curve at half-maximal effect; % is scaled to controls: 0 for no effect and ±100 for the full control effect
Pol kappa inh-2: confirmation of human DNA polymerase kappa inhibitors | Potency, µM, hits mostly inhibitors | shares compounds with Pol eta inh-1 | 920 tested, 76% active | purified Pol-kappa, fluorescent strand-displacement substrate; also: potency is read from the fitted curve at half-maximal effect
Pol eta inh-2: confirmation of human DNA polymerase eta inhibitors | shares compounds with Pol eta inh-1 | Pol eta primer extension, TAMRA/BHQ fluorescence, 10 min | Potency, µM, actives largely listed as inhibitors | 2,600 tested, 64% active | AID 720502; also: potency is read from the fitted curve at half-maximal effect
Active calls of the source: *; [ ] = another dose, or the depositor's remark. Calls follow the shape of the dose curve; as a rule, active = well fitted curve in the direction sought with a large enough effect; inconclusive = small, poorly fitted or top-dose-only effect, or another doubt; inactive = no such curve, though single readings can be large; an effect the other way counts as inactive or inconclusive.

CC1(C)C=C2C(=NN(c3ccccc3)C(N)=C2C#N)CO1 was read as Pol eta inh-1 18µM*, POLB inh -13%, POLI inh 14µM*, Pol kappa inh-1 -3%, WRN inhibitor 3%[57.1 µM], FEN1 inh 0%, Pol iota confirm inconclusive, GALK confirm 27µM*, GALK redox cs 12µM* and HEK293 viability 1%.
Screening C=CCc1cc(/C=C/c2nc(O)c([N+](=O)[O-])c(=O)[nH]2)cc(OC)c1O returned Pol eta inh-1 11µM*, POLB inh 25µM*, POLI inh inconclusive, Pol kappa inh-1 79µM*, WRN inhibitor 45µM*, FEN1 inh 45µM*, Pol iota confirm inconclusive and Pol eta inh-2 30*.
`O=C(COC(=O)C1CC2C=CC1C2)NCc1ccco1` (stereo not drawn) gave Pol eta inh-1 8.9µM*, POLB inh 16µM*, POLI inh 14µM*, Pol kappa inh-1 40µM*, WRN inhibitor inconclusive, FEN1 inh -24%, Pol iota confirm 42* and Pol eta inh-2 48*.
`Cc1nc2c(c(=O)n1CCC1=CCCCC1)c1nc3ccccc3nc1n2/N=C/c1ccco1` gave Pol eta inh-1 inconclusive, POLB inh 10µM*, POLI inh inconclusive, Pol kappa inh-1 inconclusive, WRN inhibitor inconclusive, FEN1 inh -32%, Pol iota confirm 67* and Pol eta inh-2 76*.
Screening O=c1cc2nc(-c3ccccc3)nc(SCc3cccc(Br)c3)n2[nH]1 returned Pol eta inh-1 inconclusive, POLB inh inconclusive, POLI inh -19%, Pol kappa inh-1 -10% and FEN1 inh -33%.
Screening Cc1snc(S(=O)(=O)/C(C#N)=N/Nc2cccc(C(F)(F)F)c2)c1C#N returned Pol eta inh-1 1%, POLB inh 21%, POLI inh -2%, Pol kappa inh-1 -21%, WRN inhibitor -29%, FEN1 inh 0%, GALK confirm 24µM*, GALK redox cs 1% and HEK293 viability 11%.
For COc1cccc(NCc2cccn2-c2nnc(N3CCC(C)CC3)s2)c1 the results were Pol eta inh-1 -10%, POLB inh 0%, POLI inh 8%, Pol kappa inh-1 -2% and FEN1 inh 3%.
For Nc1nc(N)c2c(OCc3ccc(C(F)(F)F)cc3)cccc2n1 the results were POLI inh 17%, Pol kappa inh-1 -3% and FEN1 inh -11%.
CS(=O)(=O)N1CCN(c2ccc([N+](=O)[O-])c(NCc3ccc(Cl)cc3)c2)CC1 was read as Pol eta inh-1 inconclusive, POLB inh inconclusive, POLI inh 8.9µM*, Pol kappa inh-1 inconclusive, WRN inhibitor inconclusive, FEN1 inh -5%, Pol iota confirm 38* and Pol eta inh-2 85*.
For COc1cccc(NC(=O)Cn2cc(C(=O)c3ccc(F)cc3)c(=O)c3cc(OC)ccc32)c1 the results were Pol eta inh-1 -4%, POLB inh 40%, POLI inh 25%, Pol kappa inh-1 6% and FEN1 inh 4%.
Cc1cc(C=O)c(C)n1-c1cccc(C(=O)O)c1 was read as Pol eta inh-1 4µM*, POLB inh 14µM*, POLI inh 18µM*, Pol kappa inh-1 79µM*, WRN inhibitor -15%[11.6 µM], FEN1 inh 2%, Pol iota confirm 34* and Pol eta inh-2 21*.
For Cc1cc(/C=N/NC(=O)C(O)(c2ccccc2)c2ccccc2)c(C)n1-c1cccc(C(=O)O)c1 the results were Pol eta inh-1 10µM*, POLB inh 16µM*, POLI inh 16µM*, Pol kappa inh-1 inconclusive, WRN inhibitor inconclusive, FEN1 inh inconclusive, Pol iota confirm 34* and Pol eta inh-2 15*.
For COc1ccc(/C=N\NC(=O)COc2ccc(Cl)cc2Cl)c(C(=O)O)c1OC the results were Pol eta inh-1 -25%, POLB inh 2%, POLI inh 149%, Pol kappa inh-1 -4%, WRN inhibitor -5% and FEN1 inh 3%.
For Cc1ccc2c(c1)-c1ccccc1S(=O)(=O)N2 the results were Pol eta inh-1 -7%, POLB inh 7%, POLI inh 14%, Pol kappa inh-1 1%, WRN inhibitor -3% and FEN1 inh 0%.
Screening CC1=NN(c2cccc(F)c2)C(=O)/C1=C/c1ccc(N(C)C)cc1 returned Pol eta inh-1 1%, POLB inh 15%, POLI inh 144%, Pol kappa inh-1 -2%, WRN inhibitor -4% and FEN1 inh -1%.
`CCn1c(SCC(=O)N/N=C/C(C)=C/c2ccco2)nnc1-c1ccccc1` gave Pol eta inh-1 89µM*, POLB inh inconclusive, POLI inh inconclusive, Pol kappa inh-1 inconclusive, WRN inhibitor inconclusive, FEN1 inh -21%, Pol iota confirm 60* and Pol eta inh-2 inconclusive.

High-throughput results as filed in PubChem BioAssay.
